# FBPA coupling cs – coupling enzyme interference in Giardia aldolase counter-screen | coupling enzyme system counterscreen, AmpLite Red fluorescence | activity change, negative = inhibition, % at 58.2 µM, hits read low | actives 0.67% (n = 290,000); in the data active means activity change below about -30%
#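 First, compound is pin-transferred into glyceraldehyde-3-phosphate coupling-enzyme reagent at 57.5 uM final and held 10 min at RT. Next, substrate, coupling system and AmpLite Red are added. After 20 min RT, fluorescence (525/598 nm) is read.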
# Tau fibril ThT – inhibitors of human tau fibril formation, thioflavin T binding; Potency, µM (highest dose often 57.4 µM), inactives show top-dose activity, negative = inhibition, most hits filed as inhibitors; actives 2.1% (n = 270,000); recombinant tau K18 P301L, heparin-induced fibrillization, ThT fluorescence; further: potency means the concentration at half of the fitted maximal effect; nearly all actives have a fitted effect of over 55% in size
# Target sequence (P10636 561-689 P618L limits assumed): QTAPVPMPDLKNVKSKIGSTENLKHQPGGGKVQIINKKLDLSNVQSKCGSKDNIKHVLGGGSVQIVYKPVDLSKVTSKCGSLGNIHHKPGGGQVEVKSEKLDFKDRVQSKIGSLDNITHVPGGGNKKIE
#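 Heparin-induced fibrillization of the P301L-mutant K18 repeat-domain fragment of human tau was followed by ThT binding in quantitative high-throughput format.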
# Sfp inh – inhibitors of Bacillus subtilis Sfp phosphopantetheinyl transferase; Q9F4F7; Biochemical Sfp PPTase activity, qHTS; Potency, µM, inactives show largest response in the series, negative = inhibition, actives largely listed as inhibitors; actives 3.5% (n = 310,000);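 further: the enzyme is Sfp with the accession as filed and its product quenches rhodamine fluorescence; potency means the concentration at half of the fitted maximal effect; 0% = enzyme reaction without inhibitor and -100% = no enzyme wells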
#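 Sfp 15 nM + cpd, 15 min RT; start w/ rhodamine-CoA 5 uM, BHQ-2-YbbR 12.5 uM (final); 50 mM Hepes pH 7.6, 10 mM MgCl2, 0.01% NP-40, 0.01% BSA; read 525/598 nm at 0 and 30 min.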
# Tau fibril FP – blocks human tau fibril formation measured by polarization. P10636. K18 P301L tau heparin fibrillization, Alexa594 FP, 6 h. Potency, µM (doses to about 57.7 µM), for the others: at the highest dose activity, negative = inhibition, most hits filed as inhibitors. actives 0.39% (n = 280,000). AID 1468; further: potency means the concentration at half of the fitted maximal effect; nearly all actives have a fitted effect of over 55% in size
#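 Steps: dispense K18 P301L tau (15 uM plus 0.24 uM Alexa 594 tracer, final) in pH 7 sodium acetate; add compound; add heparin (20 uM final); incubate 6 hr, 37 C; add ThT (30 uM final); after 1 hr ambient, read FP.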
# Tau fluor counter – counter-screen for tau fibril formation inhibitors; tau K18 P301L (four-repeat tau fragment) Alexa594 fluorescence, heparin fibrillization; Potency, µM (series often up to 57.7 µM), for the others: top-dose activity change, negative = decrease; actives 0.93% (n = 280,000); further: potency means the concentration at half of the fitted maximal effect; nearly all actives have a fitted effect of over 55% in size
#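 Human K18 P301L tau (15 uM unlabeled plus 0.24 uM Alexa 594-labeled, final) in 100 mM sodium acetate pH 7 was mixed with compound and 20 uM heparin and incubated 6 hr at 37 C.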
# The depositor's hits bear a star; ? = inconclusive; . = no result given; [ ] = remark or other dose. Only some compounds are listed: those with a hit (about 5.2% of all), similar ones and a draw of the others. Unless noted, the call rests on the fitted dose curve; in most records, active means well fitted curve in the direction sought with a large enough effect; inconclusive means small, poorly fitted or top-dose-only effect, or another doubt; inactive means no such curve, though single readings can be large; an effect the other way counts as inactive or inconclusive. Unless noted, on the % scale 0 is the no-effect control and ±100 the full control effect.
SMILES,FBPA coupling cs,Tau fibril ThT,Sfp inh,Tau fibril FP,Tau fluor counter
N#CC1=C(N)SC(N)=C(C#N)C1C1CC=CCC1 (stereo unspecified),-1,-3%,20µM*,2%,-5%
Cc1cc(C)cc(OCC(=O)Nc2cccc(-c3nc4ccccc4[nH]3)c2)c1,.,-14%,.,22µM*,11µM*[quencher]
Cc1ccccc1-n1c(C)cc(/C=N/Nc2ccc([N+](=O)[O-])cn2)c1C,-2,4.5µM*,8%,3%,?
O=C(NCc1ccco1)[C@@H]1CSC2c3ccccc3C(=O)N21 (stereo partly specified),2,-17%,35µM*,-3%,-3%
Cc1ccc(-c2cc(O)cc3sc(=O)oc23)cc1C,0,?,-14%,22µM*,16µM*[quencher]
N#CC1=C(N)SC(N)=C(C#N)C1C1C=CCCC1 (stereo unspecified),-2,-8%,40µM*,-2%,-7%
CC(C)(C)c1ccc(-c2nc3[nH]c(=O)cc(NC(=O)c4ccco4)n3n2)cc1,.,.,40µM*,.,.
CN1C(=O)C(Cc2cnc[nH]2)NC1=S (stereo unspecified),-2,.,79µM*,.,.
COc1ccc(CNC(=O)CCc2nnc3n(CC(C)C)c(=O)c4ccccc4n23)cc1,.,-1%,.,2%,-2%
CC(C)CC1(C(=O)NCC2CC2)C=CCN1C(=O)c1ccccc1 (stereo unspecified),-4,-8%,-27%,6%,-9%
NC(=O)CC(NC(=O)c1ccccc1)c1ccc(NCc2ccccc2)c([N+](=O)[O-])c1 (stereo unspecified),0,13µM*,-11%,-3%,-28%
O=C1S/C(=C/c2ccc(N3CCOCC3)o2)C(=O)N1Cc1ccc(F)cc1,.,?,3.5µM*,6%,-9%
O=C(O)c1ccc(Cl)c2c1C1C=CCC1C(c1ccccn1)N2 (stereo unspecified),-19,14µM*,3.5µM*,?,14µM*[quencher]
C[C@@H](c1ccccc1)N1C(=O)[C@@H]2[C@H]3C(=CC[C@H]2C1=O)C(=O)[C@H]1O[C@H]1[C@H]3O,-3,?,15%,?,-14%[11.6 µM]
O=C(Nc1ccc(Cl)c(Cl)c1)OCc1cccnc1,-1,18%,9%,14µM*,?
CCOC(=O)C1=C(C)N=c2s/c(=C\c3ccc(OCC(=O)O)cc3)c(=O)n2C1c1ccc(Cl)cc1 (stereo unspecified),8,.,-3%,.,.
NCCCCCCCCCCNS(=O)(=O)c1cccc2c(Cl)cccc12,3,?,50µM*,-4%,-19%
CNC(=O)c1sc(=S)n(-c2ccc(OC)cc2)c1N,0,-4%,26%,0%,-7%
CCCCOc1ccc(Cn2c(=O)oc3ccc(C)cc32)cc1,.,5%,.,-12%,-2%
CC(=O)N[C@@H](C=O)[C@@H](O)[C@H](O)[C@H](O)CO,2,-2%,2%,2%,-3%
Cc1nc(N)sc1N=Nc1ccc(F)cc1,-1,8.9µM*,-28%,11%,?
COC(=O)C1=C(C)N(CCc2c[nH]c3ccccc23)C(=O)/C1=C\N(C)C,-3,14µM*,18µM*,-17%,?
COc1cccc(N2CCN(c3ncnc4c3[nH]c3ccc(F)cc34)CC2C)c1 (stereo unspecified),1,?,27%,?,18µM*[quencher]
COC(=O)c1cc(Cl)c(NC(=O)C(C)C)cc1OC,1,1%,15%,-5%,-1%
COC(=O)c1ccnc(/C=N/O)c1,1,3%,50µM*,-1%,2%
SMILES,FBPA coupling cs,Tau fibril ThT,Sfp inh,Tau fibril FP,Tau fluor counter
COc1ccc(/C=C/C(=O)N2CCC(c3nc4ccccc4o3)CC2)cc1,.,?,.,11%,-8%
CCC(Oc1ccc(F)cc1)C(=O)Nc1nc(-c2ccc(F)cc2)ns1 (stereo unspecified),.,6%,.,?,?
COc1cccc(N2CC(C(=O)Nc3nnc(SCC(=O)NCc4ccco4)s3)CC2=O)c1 (stereo unspecified),0,.,50µM*,.,.
CN(C)c1ccc(/C=N/NC(=O)c2ccc(NC(=O)c3ccccc3)cc2)cc1,0,1.6µM*,-3%,3%,?
Cc1cccc2sc(N(CCCN(C)C)C(=O)c3ccc(S(=O)(=O)N4CCc5ccccc5C4)cc3)nc12,-3,.,3%,.,.
CC#CCN1c2ccccc2[C@]23C[C@@H](C(=O)OC)N(S(=O)(=O)c4ccc(OC)cc4)C2=NC(C(=O)OC)=C(C(=O)OC)[C@H]13,-6,-12%[11.5 µM],-2%,6%[11.6 µM],-28%[11.6 µM]
CC(N)CCCP(=O)(O)O (stereo unspecified),.,10%,-12%,-12%,1%
O=C(NC[C@H](O)c1ccccc1)c1ccccc1,2,2%,14%,-2%,-2%
Oc1ccc(N2CCN(c3ccnc4cc(Cl)ccc34)CC2)cc1,-1,.,?,.,.
O=C(NC1CCCCC1)NC1CCN(C(=S)NCc2ccco2)CC1,-1,-10%,13%,2%,-7%
O=C(CN1CCSc2ccccc21)N1CCN(c2cccc(Cl)c2)CC1,.,?,.,12%,-27%
CCc1ccc2[nH]c(=O)c(CN(CCN(C)C)C(=S)NCc3ccco3)cc2c1,0,-13%,-15%,2%,-6%
CCCn1c2ccc(C)cc2c2nnc(SCCN3CCCCC3)nc21,1,-16%,?,-11%,-4%
CN(C)S(=O)(=O)c1cccc(C(=O)OCC(=O)Nc2sccc2C#N)c1,2,-5%,79µM*,4%,-11%
O=C(NNC(=S)Nc1cccc2ccccc12)c1cccc(Br)c1,1,?,11%,0%,?
O=C1CCN(C(=O)c2cccs2)c2ccccc21,5,-12%,5%,-1%,-12%
O=C(NCc1nc(-c2ccc(C(F)(F)F)cc2)no1)Nc1ccc(F)cc1F,-2,.,27%,-2%,1%
CCCCN(C)CC(O)Cn1cc(/C=C/C(=O)c2ccc(C)cc2)c2ccccc21 (stereo unspecified),0,14µM*,?,-4%,?
CCOC(=O)/C(=C/C=C1\Sc2ccccc2N1CC)C(C)=O,-7,?,-4%,?,-23%
COc1cc2[nH]c(C(=O)NN)c(N)c2cc1OC,-8,16µM*,10%,?,22µM*[quencher]
CC(=O)Nc1ccc(NC(=O)c2ccc(-c3ccc([N+](=O)[O-])cc3)o2)cc1,-1,.,-13%,.,.
COc1ccc(CNc2ccc(C(=O)O)cc2)cc1,10,-7%,6%,-8%,-7%
CCOC(=S)SCC(=O)Nc1nc(-c2ccccc2)cs1,-1,?,1%,-2%,-25%

# High-throughput results from PubChem BioAssay.
